Source: publication PMC5540273 (PLoS ONE, 2017)

Experiments:
Conditions in all cases: concentration: 1 μM, replicates: in singlicate; n = 1
[1] = tested on: BTK
[2] = tested on: BUB1
[3] = tested on: CAMK1B
[4] = tested on: CAMK1D
[5] = tested on: CAMK1G
[6] = tested on: CAMK1
[7] = tested on: CAMK2A
[8] = tested on: CAMK2B
[9] = tested on: CAMK2D
[10] = tested on: CAMK2G
[11] = tested on: CAMK4
[12] = tested on: CAMKK1
[13] = tested on: CAMKK2
[14] = tested on: CASK
[15] = tested on: T1, CDC2L1
T1 construct: gene CDK11B

[16] = tested on: CDC2L2
[17] = tested on: T2, CDC2L5
T2 construct: gene CDK13

[18] = tested on: T3, CDK11
T3 construct: gene CDK19

[19] = tested on: CDK2
[20] = tested on: CDK3
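Note: KINOMEscan kinase panel screen.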

SMILES	%Inh [1]	%Inh [2]	%Inh [3]	%Inh [4]	%Inh [5]	%Inh [6]	%Inh [7]	%Inh [8]	%Inh [9]	%Inh [10]	%Inh [11]	%Inh [12]	%Inh [13]	%Inh [14]	%Inh [15]	%Inh [16]	%Inh [17]	%Inh [18]	%Inh [19]	%Inh [20]
Nc1ncnc2occ(-c3ccc4c(c3)CCN4C(=O)Cc3cc(F)ccc3F)c12 [GSK2645446]	0%	0%	0%	8%	9%	6%	0%	0%	14%	20%	0%	0%	13%	0%	0%	12%	0%	81%	0%	0%
CCn1c(-c2ccccc2)nc2cnccc21 [SB-733416]	0%	2%	44%	8%	0%	0%	0%	0%	0%	0%	13%	0%	0%	18%	0%	0%	98.3%	0%	12%	19%
Fc1ccc(-c2nc[nH]c2-c2ccncc2)cc1 [SB-217360]	0%	84%	0%	10%	0%	0%	0%	0%	0%	0%	0%	0%	1%	13%	0%	0%	0%	0%	0%	0%
COc1ccc(CSc2nnc(-c3ccc4nccn4c3)o2)cc1C(F)(F)F	15%	0%	8%	0%	22%	5%	2%	32%	11%	16%	0%	0%	0%	15%	4%	5%	50%	40%	0%	4%
Cc1nccc(-c2c(-c3ccc(F)cc3)ncn2CCCN2CCOCC2)n1.Cl [SB-282975]	6%	0%	0%	0%	0%	0%	0%	0%	7%	0%	6%	9%	0%	21%	100%	23%	5%	11%	37%	26%
CS(=O)(=O)CCNCc1nc(-c2ccc3ncnc(Nc4ccc5c(cnn5Cc5ccccc5)c4)c3c2)cs1.Cl.Cl [GW569716]	20%	49%	0%	9%	0%	11%	0%	0%	6%	16%	0%	4%	1%	0%	0%	0%	0%	0%	0%	1%
Cc1c(Cn2c(C)c(C)n3c(=O)cc(N4CCOCC4)nc23)cccc1C(F)(F)F [GSK2328680]	0%	2%	0%	5%	2%	7%	0%	0%	0%	15%	0%	0%	10%	16%	0%	14%	0%	0%	2%	7%
Cc1c(Cn2c3ccccc3n3c(=O)cc(N4CCOCC4)nc23)cccc1C(F)(F)F [GSK2306394]	0%	3%	13%	20%	0%	5%	0%	0%	9%	7%	8%	69%	5%	0%	100%	0%	0%	0%	0%	0%
COc1ccc(CSc2nnc(-c3ccc4ncsc4c3)o2)cc1C(F)(F)F	0%	0%	0%	23%	2%	1%	0%	0%	0%	0%	0%	0%	0%	10%	0%	0%	35%	37%	1%	0%
CC(C)c1cc(-c2ccc3c(N)n[nH]c3c2)nc(N)n1 [GSK2250882]	0%	60%	0%	23%	6%	21%	0%	0%	8%	23%	0%	0%	18%	21%	0%	5%	0%	0%	0%	5%
COc1nccc(-c2c(-c3ccc(F)cc3)ncn2CCCN2CCOCC2)n1 [SB-282852]	33%	0%	29%	0%	0%	0%	0%	0%	0%	0%	17%	10%	3%	8%	0%	0%	28%	3%	0%	6%
Cc1ccc(NC(=O)Nc2ccccc2F)cc1-c1ccc(C(=O)Nc2ccncc2)cc1 [GSK1398477]	0%	0%	59%	33%	16%	29%	0%	0%	14%	37%	5%	15%	31%	17%	8%	10%	0%	12%	0%	24%
CNCc1ccc2nc(NC(=O)c3ccc(C(C)(C)C)cc3)cn2c1	32%	26%	33%	1%	0%	1%	4%	2%	1%	12%	6%	0%	12%	18%	16%	4%	33%	4%	0%	7%
O=C1NC(=O)C(c2ccc(Cl)cc2)=C1Nc1cccc(Cl)c1 [SB-317651]	0%	0%	3%	4%	0%	0%	0%	0%	0%	0%	29%	7%	5%	27%	0%	4%	0%	6%	0%	8%
COc1cc2ncnc(Nc3cccc(Br)c3)c2cc1OC.Cl [GI230329]	30%	96.5%	0%	18%	0%	23%	0%	0%	0%	32%	0%	20%	16%	18%	0%	14%	0%	0%	0%	6%
COc1ccc(Nc2nccc(N3CCC(NC(=O)C(C)c4ccc(Cl)cc4)CC3)n2)cc1 (stereo not drawn) [GSK1379812]	0%	6%	32%	23%	13%	25%	0%	0%	14%	36%	0%	0%	31%	3%	0%	10%	0%	63%	0%	0%
CNc1cc(-c2ccc3c(N)n[nH]c3c2)nc(N)n1 [GSK2224810]	0%	53%	8%	23%	0%	24%	0%	13%	7%	21%	0%	5%	11%	6%	3%	30%	0%	8%	0%	9%
CS(=O)(=O)CCNCc1nc(-c2ccc3ncnc(Nc4ccc(OCc5ccccc5)c(Cl)c4)c3c2)cs1.Cl [GW582764]	35%	62%	4%	3%	0%	9%	0%	0%	1%	18%	0%	0%	7%	5%	0%	0%	0%	0%	0%	1%
